# Data as given in PubChem BioAssay AID1508622 (National Center for Advancing Translational Sciences (NCATS), 2021).
# The source made the active and inactive calls. A call without a number means that no potency is given here. Calls follow the shape of the dose curve; as a rule, active = well fitted activation curve with a large enough effect; inconclusive = small, poorly fitted or top-dose-only effect; inactive = no such curve, though single readings can be large or run the other way.
# Test: Confirmatory qHTS for Identification of Small Molecule Activators of Huntingtin-Antisense Promoter Activity
# Settings: HEK293 HTT-AS promoter firefly luciferase reporter, 24 h; series mostly up to 57.5 µM
# Procedure, shortened: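 2,500 luciferase reporter HEK293 cells/well; 24 h culture; cpds up to 57.5 uM final, PTC124 50 uM ctrl; 24 h, 37C; Dual-Glo FLuc reagent, 10 min RT; lum. Norm.: vehicle 0%, zero RLU -100%.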
# Potency is read from the fitted curve at half-maximal effect.
row,SMILES,Potency
1,COc1ccccc1NC(=O)CN1C(=O)C(C)(C)c2ccccc21,inactive
2,O=C(Nc1ccccc1)C1CCN(S(=O)(=O)c2ccc3[nH]c4c(c3c2)CCCCC4)CC1,inactive
3,COc1ccccc1C1C=C(c2ccc(F)cc2)Nc2nc(-c3ccc(Cl)cc3)nn21 (centres undefined),inactive
4,Cc1cc(SCC(=O)Nc2nsc(-c3ccc(C(C)(C)C)cc3)n2)nc2ccccc12,2.69 µM (active)
5,Cc1ccc(S(=O)(=O)NCCc2csc(-c3cccc(F)c3)n2)cc1,inactive
6,CCOc1ccc(S(=O)(=O)NCCc2sc3nc(-c4ccc(F)cc4)nn3c2C)cc1,inactive
7,Cc1ccc(C)c(N2CCN(S(=O)(=O)c3cc(C(=O)Nc4ccccc4C(F)(F)F)ccc3F)CC2)c1,inactive
8,Cc1ccc(NC(=O)c2c(NC(=O)C(F)(F)F)sc3c2CCCCC3)cc1,inactive
9,COC(=O)c1c(C)oc2ccc(N(C(=O)c3ccncc3)S(=O)(=O)c3cc(C)ccc3C)cc12,inactive
10,O=C(NCc1cccnc1)C(=O)NCC(c1cccnc1)N1CCN(c2ccccc2F)CC1 (centres undefined),inactive
11,CCOC(=O)C1CCCN(S(=O)(=O)c2ccc3c(c2)CCCN3C(C)=O)C1 (centres undefined),inactive
12,CCN1C(=O)c2ccccc2Sc2ccc(NC(=O)c3ccc(C)c(F)c3)cc21,inactive
13,Cc1c(C(=O)Nc2ccc(F)cc2)oc2ccc(S(=O)(=O)N3CCCCCC3)cc12,inactive
14,CCN(Cc1ccccc1)S(=O)(=O)c1ccc(N2CCCCS2(=O)=O)cc1,inactive
15,CCOc1ccc(CNC(=O)C2CCN(c3nnc(-n4c(C)ccc4C)s3)CC2)cc1,inactive
16,COc1cccc(C(=O)N2c3cc(C)ccc3C(C)(c3ccccc3)CC2(C)C)c1 (centres undefined),inactive
17,O=C(CN1CCCN(S(=O)(=O)c2ccc(Br)cc2)CC1)Nc1cccc(C(F)(F)F)c1,inactive
18,CC(=O)N1CCCc2cc(S(=O)(=O)N3CCN(c4ccccc4F)CC3)ccc21,inactive
19,CCC(C(=O)NCCc1ccc(SC)cc1)n1nc(C)c2c(C)n(-c3ccc(C)cc3)nc2c1=O (centres undefined),inactive
20,O=C(Cc1ccccc1)Nc1cccc(-c2cn3cccnc3n2)c1,10.7 µM (active)

row,SMILES,Potency
1,COc1ccc(Cl)cc1NC(=O)CSc1nccn1-c1ccc(Cl)cc1,inactive
2,COc1ccc(Cn2c(SCc3ccc(C(=O)NC4CCCCC4)cc3)nc3ccncc32)cc1,inactive
3,O=C(CN1C(=O)C2(SCC(=O)N2c2cccc(Cl)c2)c2ccccc21)NCCc1ccccc1 (centres undefined),inactive
4,CCCS(=O)(=O)NCCc1sc2nc(-c3ccc(F)cc3)nn2c1C,inactive
5,CCOc1ccc(NS(=O)(=O)c2ccc(-c3cc(C)no3)s2)cc1,inactive
6,Cc1ccc(CNS(=O)(=O)c2ccc(N3CCCCS3(=O)=O)cc2)cc1,inactive
7,CCc1c(C)sc2c1CCN(Cc1ccc(F)cc1)C2c1ccccc1 (centres undefined),inactive
8,COc1ccc(CCNC(=O)c2ccc3c(c2)CCN3S(=O)(=O)c2ccc(C)cc2)cc1OC,inactive
9,Cc1nnc(N2CCC(C(=O)NCCc3ccccc3Cl)CC2)c2nn(-c3ccccc3)c(C)c12,inactive
10,COc1cccc(NC(=O)c2oc3ccc(S(=O)(=O)N4CCCCCC4)cc3c2C)c1,inactive
11,Cc1ccc(C(=O)N2CCc3cc(CNC(=O)CSc4ccccc4)ccc32)cc1,inactive
12,Cc1ccccc1Nc1sc(C(=O)c2ccc(F)cc2)c(N)c1C(=O)NCCc1ccccc1,inactive
13,CC1=C(C(=O)OC2CCCC2)C(c2ccccc2Cl)CC(=O)N1 (centres undefined),inactive
14,Cc1cc(NC(=O)c2cc(-c3ccc(Cl)cc3)on2)nn1Cc1ccc(Cl)cc1,inactive
15,COc1ccc(-c2cc(C(=O)N3CCN(c4ccccc4OC)CC3)c3cc(C(C)C)ccc3n2)cc1,inactive
16,O=C(CCn1cnc2onc(-c3ccc(F)cc3)c2c1=O)Nc1ccc(F)c(Cl)c1,inactive
17,CC(=O)C1=C(c2ccc(Cl)c(Cl)c2)N(C(C)=O)n2c(C)nnc2S1,inactive
18,CCCOc1ccc(C2c3c(-c4ccccc4O)n[nH]c3C(=O)N2CCCOCC)cc1OCC (centres undefined),inactive
19,O=C(COCc1cc(-c2cccs2)on1)N1CCN(c2cccc(Cl)c2)CC1,inactive
